From PubChem BioAssay AID651699 (Sanford-Burnham Center for Chemical Genomics, 2012)
Screen size: about 360,000 compounds; about 2,100 (0.58%) were called active. No stated cut-off is given here; in the data, active means inhibition above about 36%; inactive means the rest. The full list was thinned out, with actives kept by preference.

These molecules were tested against NEDD8-conjugating enzyme Ubc12 (Homo sapiens) + NEDD8-activating enzyme E1 regulatory subunit (Homo sapiens) (UniProt P61081+Q13564) (assay: inhibitors of cullin neddylation, primary screen, biochemical, TR-FRET, uHTS, NAE and Ubc12 (AID 651699)). Details: at 25 µM, active compounds read high.
Sequence of NEDD8-conjugating enzyme Ubc12 (Homo sapiens) + NEDD8-activating enzyme E1 regulatory subunit (Homo sapiens) (P61081 whole entry, looked up): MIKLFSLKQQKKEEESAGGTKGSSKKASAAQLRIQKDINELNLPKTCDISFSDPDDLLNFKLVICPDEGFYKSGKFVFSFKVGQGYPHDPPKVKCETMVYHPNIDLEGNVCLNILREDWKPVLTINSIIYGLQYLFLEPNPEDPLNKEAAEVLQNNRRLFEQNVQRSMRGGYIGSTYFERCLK
Sequence of NEDD8-conjugating enzyme Ubc12 (Homo sapiens) + NEDD8-activating enzyme E1 regulatory subunit (Homo sapiens) (Q13564 whole entry, looked up): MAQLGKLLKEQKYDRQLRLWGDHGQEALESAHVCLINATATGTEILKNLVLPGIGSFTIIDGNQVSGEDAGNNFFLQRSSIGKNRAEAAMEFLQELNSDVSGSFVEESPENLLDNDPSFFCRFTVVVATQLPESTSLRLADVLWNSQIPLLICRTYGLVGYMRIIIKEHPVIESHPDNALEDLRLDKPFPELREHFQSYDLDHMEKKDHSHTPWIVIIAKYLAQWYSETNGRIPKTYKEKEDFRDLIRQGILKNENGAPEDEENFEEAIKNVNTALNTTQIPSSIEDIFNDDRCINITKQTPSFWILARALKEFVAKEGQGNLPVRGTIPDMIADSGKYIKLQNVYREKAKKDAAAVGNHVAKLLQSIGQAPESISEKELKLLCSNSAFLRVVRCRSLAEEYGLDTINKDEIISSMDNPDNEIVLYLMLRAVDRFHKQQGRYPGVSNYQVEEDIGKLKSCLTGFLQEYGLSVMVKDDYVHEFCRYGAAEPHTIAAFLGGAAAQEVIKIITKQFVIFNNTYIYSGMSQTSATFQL
With `O=C(CNC(=O)c1cccnc1)N/N=C/c1cc(Br)c(O)c(Br)c1` the inhibition was 5.12% (inactive). For `O=C(CCl)NNc1cccc(Cl)n1`, the inhibition was 3.4% (inactive). `O=C(CN1CCN(C(=O)C2CCCO2)CC1)Nc1c(Cl)cccc1Cl` (centres undefined) was tested, and the inhibition was 10.6% (inactive). `CCCN(c1ccc(C(C)C)cc1)S(=O)(=O)c1c(C)[nH]c(=O)[nH]c1=O` was tested, and the inhibition was -4.15% (inactive). For `CCOc1cc(C(=O)Nc2ccc(S(=O)(=O)Nc3cnc4ccccc4n3)cc2)cc(OCC)c1OCC`, the inhibition was 6.73% (inactive). For `Cc1nc2ccc(S(=O)(=O)NC(C(=O)N3CCCCCC3)C(C)C)cc2s1` (centres undefined), the inhibition was 1.31% (inactive). With `COC(=O)c1ccc2nc(-c3ccc(OC)c(OC)c3)c(Cc3ccccc3)n2c1` the inhibition was 41.4% (active). With `CCN(CC)c1ccc(/C=N/NC(=O)CNC(=O)c2cccs2)cc1` the inhibition was 55.1% (active). In the case of `CC(=O)NCCc1ccc(S(=O)(=O)Nc2ccc(C)c(S(=O)(=O)N3CCOCC3)c2)cc1`, the inhibition is reported as 0.16% (inactive). `CSCCC(NS(=O)(=O)/C=C/c1ccccc1)C(=O)N1CCC(C)CC1` (centres undefined) was tested, and the inhibition was 5.25% (inactive). In the case of `COc1ccc2oc(C(=O)OCC(=O)N(CC(C)C)c3c(N)n(Cc4ccccc4)c(=O)[nH]c3=O)c(C)c2c1`, the inhibition is reported as 44.4% (active). For `CC(=O)Cc1nsc(NC(=O)c2ccc(Cl)cc2Cl)n1`, the inhibition was 12.4% (inactive). In the case of `COC(=O)Cn1c(=NC(=O)CSCC(=O)Nc2cc(C)on2)sc2ccccc21`, the inhibition is reported as 6.58% (inactive). In the case of `CCOC(=O)[C@]12CCC=C1N(Cc1ccco1)C(=O)[C@H](CC(=O)NCc1cccc(C(F)(F)F)c1)C2`, the inhibition is reported as 5.67% (inactive). With `COc1cc(C2/C(=C(\O)c3ccc4c(c3)CC(C)O4)C(=O)C(=O)N2c2nnc(C)s2)cc(OC)c1OC` (centres undefined) the inhibition was -20.5% (inactive). With `O=C(NCc1nnnn1-c1ccc(Cl)cc1)c1ccc2c(c1)OCO2` the inhibition was -5.24% (inactive). For `CCCC(=O)N1CCC1(C)C(=O)NS(=O)(=O)c1ccc(Cl)cc1` (centres undefined), the inhibition was 5.26% (inactive). In the case of `O=C(CN1CCN(c2ccccc2O)CC1)NC(=O)NCc1ccccc1`, the inhibition is reported as 1.32% (inactive). With `COc1ccc(N(CC(=O)N/N=C/c2cccs2)S(=O)(=O)c2ccc(OC)c(OC)c2)cc1` the inhibition was -15.8% (inactive). For `O=C(/C=C/c1cn(-c2ccccc2)nc1-c1ccc2c(c1)OCCO2)NCCCN1CCOCC1`, the inhibition was 46.4% (active). For `CCN(/N=C/c1ccc(N(C)C)cc1)c1nc2ccccc2[nH]1`, the inhibition was 47.9% (active). For `O=C(COc1ccccc1Cl)N1N=C(c2cccs2)CC1c1ccco1` (centres undefined), the inhibition was 39.1% (active). For `Cc1ccc(-c2cc(C(=O)N/N=C/C=C/c3ccccc3)n[nH]2)o1`, the inhibition was -6.17% (inactive). In the case of `Cc1sc2c(c1C)c(=O)n(-c1ccccc1)c1nncn21`, the inhibition is reported as -4.64% (inactive). In the case of `C=CCN1C(=O)C(O)(CC(=O)c2ccccn2)c2ccccc21` (centres undefined), the inhibition is reported as 1.24% (inactive). For `CCOC(=O)N1CCC(NC(=O)CN2C(=O)COc3ccc(C(C)(C)C)cc32)CC1`, the inhibition was -0.68% (inactive). For `O=c1cc(CO)oc(C(Nc2cccc(C(F)(F)F)c2)c2ccccn2)c1O` (centres undefined), the inhibition was 0.9% (inactive). For `CC(=O)c1ccc(NC(=O)c2ccc(-n3cncn3)c([N+](=O)[O-])c2)cc1`, the inhibition was -41.9% (inactive). With `COC(=O)C1(C(=O)OC)C[C@H](c2ccccc2)N(Cc2ccccc2OC)[C@@H]1c1ccccc1` the inhibition was -0.75% (inactive). In the case of `NC(=O)C1(C(N)=O)OC1c1ccc(Cl)cc1Cl` (centres undefined), the inhibition is reported as -3.19% (inactive). With `COCCn1c(C)cc(C(=O)COC(=O)/C=C/c2cccc(OC)c2)c1C` the inhibition was 12.7% (inactive). With `Cc1nn(-c2ccccc2)c(NC(=O)c2cccs2)c(-c2ccc(Cl)cc2)c1=O` the inhibition was 5.28% (inactive). In the case of `Cc1ccc(C(=O)NNC(=O)OC(C)(C)C)c(Cl)c1`, the inhibition is reported as -8.95% (inactive). In the case of `Cc1noc(C)c1C(=O)OCC(=O)/C=C1\N(C)c2ccccc2C1(C)C`, the inhibition is reported as 43.7% (active). With `CCOC(=O)c1cnc2nc(SCc3ccccc3Cl)[nH]n2c1=O` the inhibition was 36.4% (active). With `CC(Oc1ccc(F)cc1)C(=O)Nc1ccccc1C(=O)NC1CC1` (centres undefined) the inhibition was 4.37% (inactive). `O=C1NC(c2ccncc2)Nc2sc3c(c21)CCCC3` (centres undefined) was tested, and the inhibition was 44.1% (active). In the case of `Cc1ccc(O)c(NC(=O)c2cc(-c3ccco3)on2)c1`, the inhibition is reported as 5.21% (inactive). `CCN(CC(=O)Nc1c(F)cccc1F)C(=O)c1ccc(-c2ccccc2)cc1` was tested, and the inhibition was 4.05% (inactive). `O=C(Nc1cc(-c2nn(CC(=O)N3CCCCC3)c(=O)c3ccccc23)ccc1N1CCOCC1)c1ccc(Cl)cc1` was tested, and the inhibition was 20.1% (inactive). For `CC(=O)Nc1cc(-c2ccc(N3CCN(C)CC3)cc2)cn2c(-c3cccc(C(=O)N(C)C)c3)cnc12`, the inhibition was 0.78% (inactive). `Cc1ccc2occ(/C=N/NC(=O)c3ccccc3C)c(=O)c2c1` was tested, and the inhibition was 42.8% (active). With `Cc1cc(C)cc(NC(=S)NCCCN2CCOCC2)c1` the inhibition was 0.98% (inactive). `O=[N+]([O-])c1ccc2c(c1)C(O)n1nc(-c3ccccc3)nc1S2` (centres undefined) was tested, and the inhibition was -7.67% (inactive). With `CCOc1cc(C2C(C(=O)OC)=CN(C3CCCC3)C=C2C(=O)OC)cc(Br)c1O` the inhibition was -306% (inactive). With `O=C1c2cccc(OCC(=O)N3N=C(c4cccs4)CC3c3ccc(F)cc3)c2CCN1Cc1ccccc1` (centres undefined) the inhibition was -25.8% (inactive). With `COc1ccc(Br)cc1/C=N/Nc1ccc(S(=O)(=O)Nc2ccccc2C(=O)O)cc1[N+](=O)[O-]` the inhibition was -8.62% (inactive). In the case of `CCOC(=O)C1=C(O)/C(=C/c2cc(C)n(-c3ccccc3)c2C)N=C1C`, the inhibition is reported as 16.8% (inactive). `CCN1CCCC1CNC(=O)Cn1cnc2ccc(S(=O)(=O)N3CCC(C)CC3)cc2c1=O` (centres undefined) was tested, and the inhibition was -2.38% (inactive). For `COc1cccc(C2CC(c3cccs3)=NN2C(=O)CSC2=NCCS2)c1OC` (centres undefined), the inhibition was 47.3% (active). With `Cc1noc(C)c1COc1ccc2ccc(=O)oc2c1` the inhibition was 42.9% (active). In the case of `CC(=O)N(c1ccc2oc(=O)sc2c1)S(=O)(=O)c1ccc(C)cc1`, the inhibition is reported as 0.47% (inactive). With `COCCNC(=O)Nc1ccc2nc(-c3ccco3)c(-c3ccco3)nc2c1` the inhibition was 49.3% (active). In the case of `CCN(CC(=O)Nc1c(F)cccc1F)C(=O)c1cnc(C)cn1`, the inhibition is reported as -6.81% (inactive). For `Cn1c(N2CCOCC2)c(C=O)c2ccccc21`, the inhibition was 13.5% (inactive). With `Cc1noc(C)c1COc1cccc(C(=O)Nc2cccnc2)c1` the inhibition was -1.48% (inactive). In the case of `CCN(CC)c1ccc(/C=N/Nc2nc(C)cc(=O)[nH]2)cc1`, the inhibition is reported as 42% (active). In the case of `O=C(NC1CC1)C(Cc1ccccc1)NS(=O)(=O)c1ccccc1F` (centres undefined), the inhibition is reported as -5.68% (inactive). With `Cc1ccc(O)c(/C=N/NC(=O)COc2ccc3c(C)cc(=O)oc3c2)c1` the inhibition was 17% (inactive).
